B1: PhoQ; a variant is named by its letters at X, in order, P23837 (parent)
chain: MKKLLRLFFPLSLRVRFLLATAAVVLVLSLAYGMVALIGYSVSFDKTTFRLLRGESNLFYTLAKWENNKLHVELPENIDKQSPTMTLIYDENGQLLWAQRDVPWLMKMIQPDWLKSNGFHEIEADVNDTSLLLSGDHSIQQQLQEVREDDDDAEMTHSVAVNVYPATSRMPKLTIVVVDTIPVELKSSYMVWSWFIYVLSANLLLVIPLLWVAAWWSLRPIEALAKEVRELEEHNRELLNPATTRELTSLVRNLNRLLKSERERYDKYRTTLTDLTHSLKTPLXXLQXXLRSLRSEKMSVSDAEPVMLEQISRISQQIGYYLHRASMRGGTLLSRELHPVAPLLDNLTSALNKVYQRKGVNISLDISPEISFVGEQNDFVEVMGNVLDNACKYCLEFVEISARQTDEHLYIVVEDDGPGIPLSKREVIFDRGQRVDTLRPGQGVGLAVAREITEQYEGKIVAGESMLGGARMEVIFGRQHSAPKDE

Among the data in a collection of fitness landscapes (doi:10.1126/science.1257360) are enrichment ratio values, retold here.

In all, about 140,000 sequences were measured (“enrichment ratio after two sorts for PhoP signalling”: median about 0, highest 2% from about 11 on). This excerpt belongs to a sample that is enriched for the highest values.

In the test the parent is B1. The test is described as follows: enrichment ratio after two sorts for PhoP signalling (ratio (wild type AVST 3.29)); higher = more functional. The note with it: with PhoP (E. coli).
YHCQ: the enrichment ratio is ≤ 0.25.

For the variant SHCA, the enrichment ratio was determined as 2.47.

Consider VHCQ, for which the enrichment ratio was ≤ 0.25.

Take THCQ: the enrichment ratio stood at 14.3.

With PQRE, the enrichment ratio is ≤ 0.25.

Regarding TLYI, the enrichment ratio came to 0.826.

On to RITC, for which the enrichment ratio is ≤ 0.25.

Consider RFYH, for which the enrichment ratio was ≤ 0.25.

On to FWFN, for which the enrichment ratio is ≤ 0.25.

For the variant ERAC, the enrichment ratio was ≤ 0.25.

For the variant SKNL, the enrichment ratio was ≤ 0.25.

Turning to RIAL, the enrichment ratio was ≤ 0.25.

As for SAAL, the enrichment ratio stood at 12.8.

In the case of SIAL, the enrichment ratio was determined as 15.1.

With SPAL, the enrichment ratio was ≤ 0.25.

Consider KYAL, for which the enrichment ratio is ≤ 0.25.

Consider SKRL, for which the enrichment ratio is ≤ 0.25.

As to SNAL, the enrichment ratio stood at 12.1.

For the variant SFAL, the enrichment ratio is ≤ 0.25.

Take SRAL: the enrichment ratio is ≤ 0.25.

In the case of SKAL, the enrichment ratio was found to be 12.2.

SQAL: the enrichment ratio is 7.54.

With ETHL, the enrichment ratio was ≤ 0.25.

For the variant VYRH, the enrichment ratio was ≤ 0.25.

With PVYN, the enrichment ratio is ≤ 0.25.

As for RLWM, the enrichment ratio was ≤ 0.25.

For LPNQ, the enrichment ratio is ≤ 0.25.

Turning to YSKE, the enrichment ratio is ≤ 0.25.

With NNAF, the enrichment ratio is ≤ 0.25.

TTGS: the enrichment ratio was found to be 8.05.

In the case of WDHH, the enrichment ratio is ≤ 0.25.

In the case of GVIH, the enrichment ratio was ≤ 0.25.

QAPP: the enrichment ratio was ≤ 0.25.

NSAL: the enrichment ratio is ≤ 0.25.

Take ITAL: the enrichment ratio was found to be 0.733.

Regarding YTAL, the enrichment ratio was ≤ 0.25.

Consider TTAL, for which the enrichment ratio came out at 18.4.

Regarding SSAL, the enrichment ratio worked out at 12.2.

In the case of MTAL, the enrichment ratio was found to be 5.98.

As for QEAL, the enrichment ratio is ≤ 0.25.

As for TIAL, the enrichment ratio came out at 12.9.

As for STAL, the enrichment ratio amounted to 11.5.

As for SLAL, the enrichment ratio came out at 10.6.

With NIAL, the enrichment ratio was determined as 1.57.

As to WIAL, the enrichment ratio was ≤ 0.25.

In the case of YSQQ, the enrichment ratio was ≤ 0.25.

Regarding PRCN, the enrichment ratio is ≤ 0.25.

RSCH: the enrichment ratio was ≤ 0.25.

For DCRN, the enrichment ratio was ≤ 0.25.

In the case of MFPC, the enrichment ratio is ≤ 0.25.

As to YLTE, the enrichment ratio was ≤ 0.25.

For METL, the enrichment ratio stood at 3.99.

In the case of WITL, the enrichment ratio is 0.966.

Take TSTL: the enrichment ratio was 20.7.

Turning to NVTL, the enrichment ratio is ≤ 0.25.

As to MATL, the enrichment ratio worked out at 7.59.

Take MMTL: the enrichment ratio turned out to be 13.2.

As for FVLT, the enrichment ratio was ≤ 0.25.

In the case of WYAY, the enrichment ratio was ≤ 0.25.

As for KNFK, the enrichment ratio is ≤ 0.25.

For MYGA, the enrichment ratio is ≤ 0.25.

Regarding GWFA, the enrichment ratio was ≤ 0.25.

Take RSRM: the enrichment ratio was ≤ 0.25.

For the variant GCLS, the enrichment ratio turned out to be 19.3.

Take GCNL: the enrichment ratio is ≤ 0.25.

Turning to GCLA, the enrichment ratio worked out at 6.8.

Regarding GCLN, the enrichment ratio amounted to 11.5.

For the variant KCLN, the enrichment ratio is ≤ 0.25.

Consider GCLT, for which the enrichment ratio worked out at 6.49.

VRSC: the enrichment ratio was ≤ 0.25.

Turning to YKWM, the enrichment ratio is ≤ 0.25.

For the variant TGSC, the enrichment ratio was determined as 20.2.

With QGSC, the enrichment ratio is 12.

For the variant FVSC, the enrichment ratio is ≤ 0.25.

As for GGSC, the enrichment ratio was determined as 9.93.

For NGSC, the enrichment ratio was ≤ 0.25.

Regarding FFSC, the enrichment ratio was ≤ 0.25.

Take FEYD: the enrichment ratio was ≤ 0.25.

With FCVK, the enrichment ratio was ≤ 0.25.

Consider ESKA, for which the enrichment ratio was ≤ 0.25.

In the case of NEVN, the enrichment ratio is ≤ 0.25.

On to VAFL, for which the enrichment ratio was 3.05.

WLWC: the enrichment ratio was ≤ 0.25.

As for QCGD, the enrichment ratio was ≤ 0.25.

For QCDS, the enrichment ratio is ≤ 0.25.

Consider QCWL, for which the enrichment ratio is 13.1.

For the variant QCNL, the enrichment ratio is ≤ 0.25.

For the variant QCWI, the enrichment ratio was 37.7.

GGWL: the enrichment ratio was ≤ 0.25.

As for VIGT, the enrichment ratio was ≤ 0.25.

In the case of IMSW, the enrichment ratio is ≤ 0.25.

For the variant VLWG, the enrichment ratio was ≤ 0.25.

As for VLWH, the enrichment ratio was ≤ 0.25.

As to VEWI, the enrichment ratio came out at 12.2.

Consider VEWH, for which the enrichment ratio came out at 13.7.

With VRWG, the enrichment ratio was ≤ 0.25.

Turning to VEWS, the enrichment ratio was determined as 2.49.

For VRWH, the enrichment ratio is ≤ 0.25.

In the case of VELA, the enrichment ratio was ≤ 0.25.

Consider VEWG, for which the enrichment ratio worked out at 18.1.

As for PTWI, the enrichment ratio is ≤ 0.25.

As to FAIR, the enrichment ratio was ≤ 0.25.

As to IVHI, the enrichment ratio is ≤ 0.25.

In the case of MQLF, the enrichment ratio turned out to be 2.66.

With IWYQ, the enrichment ratio was ≤ 0.25.

In the case of ATSW, the enrichment ratio turned out to be 1.32.

In the case of HLTG, the enrichment ratio stood at 1.04.

With SALG, the enrichment ratio was 15.9.

Take QCLG: the enrichment ratio is 2.4.

Turning to PTLG, the enrichment ratio was ≤ 0.25.

As for GCLG, the enrichment ratio turned out to be 14.9.

SCLG: the enrichment ratio turned out to be 12.6.

On to KCLG, for which the enrichment ratio was ≤ 0.25.

As for SPLG, the enrichment ratio is ≤ 0.25.

Consider KALG, for which the enrichment ratio was ≤ 0.25.

With STLG, the enrichment ratio stood at 14.5.

With PWLG, the enrichment ratio is ≤ 0.25.

As for SWLG, the enrichment ratio was ≤ 0.25.

As for NALG, the enrichment ratio was 0.397.

In the case of WEVH, the enrichment ratio was ≤ 0.25.

HANP: the enrichment ratio is ≤ 0.25.

Consider NMEQ, for which the enrichment ratio is ≤ 0.25.

With ILFS, the enrichment ratio is ≤ 0.25.

QRWI: the enrichment ratio is ≤ 0.25.

As for ISPF, the enrichment ratio is ≤ 0.25.

CVQT: the enrichment ratio is ≤ 0.25.

Turning to FDLG, the enrichment ratio is ≤ 0.25.

As for FQLG, the enrichment ratio was found to be 16.7.

As for NGLG, the enrichment ratio is ≤ 0.25.

TGLG: the enrichment ratio is 10.1.

On to SGLG, for which the enrichment ratio came to 15.5.

Take SYLG: the enrichment ratio came out at 9.61.

Consider KQLG, for which the enrichment ratio is ≤ 0.25.

Regarding EQLG, the enrichment ratio is ≤ 0.25.

For the variant WQLG, the enrichment ratio is ≤ 0.25.

Regarding DPLG, the enrichment ratio is ≤ 0.25.

For the variant SQLG, the enrichment ratio is 19.1.

For the variant TQLG, the enrichment ratio is 16.7.

GAQK: the enrichment ratio is ≤ 0.25.

For NGQA, the enrichment ratio is ≤ 0.25.

In the case of VMKG, the enrichment ratio was ≤ 0.25.

Take ILNQ: the enrichment ratio is ≤ 0.25.

Regarding DMSW, the enrichment ratio was ≤ 0.25.

Consider TCQW, for which the enrichment ratio was ≤ 0.25.

As to LQMI, the enrichment ratio is ≤ 0.25.

For the variant MMFL, the enrichment ratio is ≤ 0.25.

Turning to HDFE, the enrichment ratio was ≤ 0.25.

Turning to WLYA, the enrichment ratio was ≤ 0.25.

In the case of SFLG, the enrichment ratio was found to be 10.9.

SELG: the enrichment ratio was 25.3.

Consider MQLA, for which the enrichment ratio was ≤ 0.25.

On to MQWG, for which the enrichment ratio was found to be 4.64.

Regarding MQLG, the enrichment ratio was found to be 22.

For the variant KYLG, the enrichment ratio was ≤ 0.25.
